# Results as given in PubChem BioAssay AID1768 (National Center for Advancing Translational Sciences (NCATS), 2009).
# The campaign covered roughly 270,000 compounds. About 620 (0.23%) were called active. About 12% were inconclusive and are not listed. Only a selection was taken, and actives are over-represented in it overall. Unmarked numbers belong to inactive results. Calls come from the whole dose curve; as a rule, active = well fitted inhibition curve with a large enough effect in the polarisation, with a control signal flat (not every such curve was filed as active); inconclusive = small, poorly fitted or top-dose-only effect, or effect the other way, or a change in a side signal; inactive = no such curve, though single readings can be large or run the other way; the % refers to the polarisation.
# Target: Menin (Homo sapiens) (UniProt O00255)
# Sequence (O00255 whole entry, looked up): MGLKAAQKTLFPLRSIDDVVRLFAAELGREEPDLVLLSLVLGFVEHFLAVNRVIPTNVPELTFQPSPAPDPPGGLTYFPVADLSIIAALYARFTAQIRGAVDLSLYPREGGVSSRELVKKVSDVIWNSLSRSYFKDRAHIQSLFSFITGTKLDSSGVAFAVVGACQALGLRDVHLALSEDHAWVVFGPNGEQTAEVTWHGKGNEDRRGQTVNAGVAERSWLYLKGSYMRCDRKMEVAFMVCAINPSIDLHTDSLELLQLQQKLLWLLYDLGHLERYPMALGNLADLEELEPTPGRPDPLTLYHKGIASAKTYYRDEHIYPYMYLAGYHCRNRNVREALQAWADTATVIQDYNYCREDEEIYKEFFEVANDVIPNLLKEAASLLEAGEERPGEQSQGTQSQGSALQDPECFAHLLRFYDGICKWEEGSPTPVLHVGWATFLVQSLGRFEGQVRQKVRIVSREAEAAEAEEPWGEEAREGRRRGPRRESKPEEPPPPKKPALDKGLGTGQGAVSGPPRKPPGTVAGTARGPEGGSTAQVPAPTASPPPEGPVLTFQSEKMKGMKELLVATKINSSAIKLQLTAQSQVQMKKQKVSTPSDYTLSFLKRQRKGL
# Assay: qHTS Assay for Inhibitors Targeting the Menin-MLL Interaction in MLL Related Leukemias: Competition With Texas Red Labeled MLL-derived Mutant Peptide; for FP activity change, negative = inhibition: % of control where 0% means no effect
# Conditions: fluorescence polarization; series mostly up to 61.6 µM; FP activity change, negative = inhibition: at the top concentration
# Source text: qHTS Assay for Inhibitors Targeting the Menin-MLL Interaction in MLL Related Leukemias NIH Chemical Genomics Center [NCGC] NIH Molecular Libraries Probe Centers Network [MLPCN] MLPCN Grant: MH084875-01A1 Assay Submitter (PI): Jolanta Grembecka, Tomasz Cierpicki, University of Virginia Translocations of the MLL (Mixed Lineage Leukemia) gene are frequently found in human leukemias affecting both children and adults. Fusion of MLL to one of more than 60 genes results in generation of oncogenic proteins upregulating Hox genes, which are vital to blood cell development. Patients harboring fusion of the MLL gene suffer from aggressive leukemias and respond poorly to available therapies. All of the oncogenic fusion proteins have a preserved N-terminal fragment of MLL that has been identified to interact with menin. It has been recently discovered that association with menin is critical to the leukemogenic activity of the MLL fusion oncoproteins. Selective targeting of the menin-MLL interaction could provide an attractive therapeutic approach to develop novel drugs for MLL-related leukemias. Small molecules blocking the menin-MLL interaction should reverse the oncogenic potential of MLL fusion proteins. We have developed and optimized a fluorescence polarization-based assay for the identification of Menin-MLL inhibitors. The assay was run employing two different MLL-derived peptides. The present assay uses a 12 amino acid peptide labeled with fluorescein at its N-terminus. This peptide consists of the menin high affinity binding motif from MLL and is potently bound by menin. Another peptide with a mutated sequence, labeled with Texas Red, was used in parallel as a less stringent screen for inhibitors.
# The Menin protein, the MLL-wild type (w.t.) derived peptide (N-terminal 12 amino acids), the MLL-derived peptide labeled with Texas Red and the MLL-w.t. peptide labeled with Fluorescein were kindly supplied by laboratory of Dr. Jolanta Grembecka, University of Virginia. All protein and peptide solutions were stored in single use aliquots at -80C. The Eu3+ Cyrptate-conjugated mouse monoclonal antibody anti-6 Histidine (Eu3+-AB) and the Streptavidin-XL665 conjugate (XL665) were purchased from Cisbio International (Bedford, MA). All antibody and XL665 conjugate solution stocks were stored in single use aliquots at -20C. The Buffer components for all assays were purchased from Sigma-Aldrich (St. Louis, MO) and Invitrogen (Carlsbad, CA). FP Assay Reagents: 1. FP reaction buffer: 50 mM Tris-HCl pH 7.5, 50 mM NaCl, 1mM DTT. Before use, 0.05% BSA is added. 2. Menin protein, MLL-w.t. labeled with fluorescein, MLL-mutant peptide labeled with texas red. Stored in singe use aliquots at -80C. 3. MLL-w.t. unlabeled peptide as positive control: 10 uM final in FP buffer. FP Assay Procedure: 1. Prepare Menin at 200 nM, MLL-w.t.-fluorescein at 25 nM, and MLL-mutant-texas red at 50 nM mixture in FP buffer. 2. Prepare Menin at 200 nM, MLL-w.t.-fluorescein at 25 nM, MLL-mutant-texas red at 50 nM, and 10 uM MLL-w.t. unlabeled mixture in FP buffer. 3. Prepare MLL-w.t.-fluorescein at 25 nM and MLL-mutant-texas red at 50 nM mixture in FP buffer. 3. Dispense 4 ul per well of reagent in step 1 in columns 2, 4 - 48 in a black 1536 well plate, dispense 4 ul per well of reagents from steps 2 and 3 in columns 1 and 3 respectively. Incubate plate at ambient for 15 minutes. 4. Transfer 23 nl per well of compound to plate and incubate at ambient for 1 hr. 5. Read fluorescence polarization for each label using the PerkinElmer Envision. Envision protocol for fluorescein: FITC FP Dual Enh Mirror, Excitation filter 480, Emission filter (1) P-pol 535, Emission filter (2) S-pol 535 Envision protocol for texas red: FP Dual Enh Mirror, Excitation filter 555, Emission filter (1) P-pol 632, Emission filter (2) S-pol 632
# Potency is the fitted concentration of half-maximal effect.
SMILES,"FP activity change, negative = inhibition",Potency
Cc1ccc(N2CCN(C(=O)c3cccs3)CC2)c(C)c1,-9.4%,
COCCNc1ccc(-c2n[nH]c(=O)c3ccccc23)cc1[N+](=O)[O-],12.6%,
O=C(NCCc1ccccc1Cl)C1CCC(=O)N(CCCc2ccccc2)C1 (stereo not given),-5.76%,
COc1ccc(Cn2c(=S)[nH]c3cc(C(=O)NCCCN4CCOCC4)ccc3c2=O)cc1,14.5%,
CC(Cc1cccs1)N(Cc1ccc(Cl)cc1)C(=O)c1ccncc1 (stereo not given),-15.9%,
CC(C)C(C)NC(=O)COc1nc2ccccc2nc1N(C)C1CCCCC1 (stereo not given),-8.68%,
Cc1nc2ccccc2c(=O)n1Cc1ccc([N+](=O)[O-])cc1,-0.0877%,
CC1CCN(CC(O)COc2ccc(C(=O)c3ccccc3)cc2)CC1 (stereo not given),-25.4%,
Cc1ccc(S(=O)(=O)c2nc(-c3cccs3)oc2NCc2cccnc2)cc1,7.57%,
CC(=O)N1c2ccc(S(=O)(=O)N3CCCC(C(=O)Nc4ccc(C)cc4C)C3)cc2CC1C (stereo not given),-5.14%,
Cc1nc(-c2ccc(NC(=O)c3cccs3)cc2)cs1,,25.1 µM (active)
Cc1cc2oc(=O)cc(CN(C)Cc3ccc(OC(F)F)cc3)c2cc1Cl,7.43%,
CCC(C(=O)OC)n1cnc2scc(-c3ccc(C)cc3)c2c1=O (stereo not given),-3.92%,
Cc1nn(-c2ccc([N+](=O)[O-])cc2)c(N)c1-c1ccccc1,17.3%,
COCCNc1ncnc2ccc(-c3ccccc3CN(C)C)cc12,-18.4%,
CCCCC(C(=O)NC(C)(C)C)N(Cc1ccccc1)C(=O)c1snc(C(N)=O)c1N (stereo not given),-3.07%,
COc1cc(/C=C2\CCCc3c2nc2ccccc2c3C(=O)O)cc(Cl)c1O,16.7%,
COc1cccc(/C=C2\Sc3ccc(C(=O)NCC4CCCO4)cc3N(C)C2=O)c1 (stereo not given),36.8%,
CC(=O)N(Cc1cc(=O)[nH]c2ccccc12)c1ccc(C)cc1C,1.95%,
COc1ccc(-c2noc(CCCC(=O)NC3CCCC3)n2)cc1OC,-7.12%,
CCOc1ccc(N(CC(=O)NCCc2ccc(F)cc2)S(=O)(=O)c2ccccc2)cc1,-2.73%,
COc1ccc(C(C(=O)NC(C)(C)C)N(Cc2ccc(F)cc2)C(=O)CCC(=O)Nc2cc(C)on2)cc1 (stereo not given),-29.2%,
COc1cccc(N2C(=O)CN(Cc3ccccc3)C2=S)c1,32.3%,
CC(C)(O)C#Cc1ccc(CN2CCC(CO)(CCc3ccccc3)CC2)cc1,8.13%,
Cc1cccc(OC(C)C(=O)N2CCc3ccccc3C2)c1 (stereo not given),-12.6%,

SMILES,"FP activity change, negative = inhibition",Potency
CCOc1ccc(C(C(=O)NC2CCCC2)N(C(=O)c2snc(C(N)=O)c2N)C2CCCC2)cc1 (stereo not given),-24.3%,
C=C1CCN(C(CC(C)C)C(=O)NCc2cc(OC)c(OC)c(OC)c2)S(=O)(=O)c2ccccc21 (stereo not given),-12.1%,
COC(=O)c1cc(S(=O)(=O)NCC2CCN(Cc3ccc(Cl)cc3)CC2)cn1C,-0.368%,
COC(=O)c1ccccc1NC(=O)C1CCN(C(=O)N2CCOc3ccccc32)CC1,-28.1%,
CCn1cc(CN2CCN(CC(C)(C)C)C(CCO)C2)c2ccccc21 (stereo not given),1.44%,
CCOc1cc(-c2cc(-c3ccc(NC(C)=O)cc3)nc(N)c2C#N)ccc1O,19.5%,
Cc1ccc(O)c(/C=N/NC(=O)COc2ccc3c(C)cc(=O)oc3c2)c1,7.45%,
CCOc1cc(/C=C/c2nc3ccccc3c(=O)[nH]2)cc(Br)c1OC,25.1%,
CCc1ccc(N(C(=O)c2csnn2)C(C(=O)NC2CCCCC2)c2cccnc2)cc1 (stereo not given),-8.39%,
O=c1[nH]n(-c2ccc([N+](=O)[O-])cc2)c(=O)c2ccccc12,,31.6 µM (active)
Cn1nccc1C(=O)N1CCCC(C(=O)c2ccc(Oc3ccccc3)cc2)C1 (stereo not given),-18.8%,
COc1ccc(N2CCN(C(=O)[C@@H](NC(=O)c3cc(OC)cc(OC)c3)C(C)C)CC2)cc1,-22.7%,
CN(C)c1ccnc(Oc2ccc(F)cc2)c1C#N,9.99%,
Cc1ccccc1CN1CCC(C(=O)Nc2ccc(Oc3cccnc3)cc2)CC1,-9.01%,
CCn1c(=N)c(C(=O)NCCCOC)cc2c(=O)n3cccc(C)c3nc21,-13.2%,
COc1ccc(NC(=O)CSc2nc3ccccc3c(=O)n2C)cc1,-16.9%,
CCOc1cccc(C(=O)Nc2nnc(-c3cccs3)s2)c1,-22.3%,
Cc1ccc(S(=O)(=O)NNC(=O)/C=C/c2cccc(F)c2)cc1,-0.819%,
CCCC[C@]12Cc3cc(OC)c(OC)cc3C(O1)C1=C(CC3(CCCCC3)OC1=O)O2,-17.1% [at 11.7 µM],
COCCOC(=O)c1sc(=S)n(CCOC)c1N,,28.2 µM (active)
CCOC(=O)c1c(-c2ccc(-c3ccccc3)cc2)csc1NC(=O)CCC(=O)O,20.7%,
O=C(COC(=O)c1cccs1)Nc1ccccc1Cl,0.3%,
Cc1ccc(/C=C2/SC(=S)N(CCC(=O)NCCCN3CCOCC3)C2=O)cc1,-14.8%,
CCOC(=O)N1CC=C2C(C#N)=C(N)C(C#N)(C#N)[C@H](c3cccs3)[C@H]2C1,1.03%,
COc1ccc(CNc2ncnc3ccc(-c4cccnc4)cc23)c(OC)c1,-6.79%,
